Source: paper PMC7862700, “An all-to-all approach to the identification of sequence-specific readers for epigenetic DNA modifications on cytosine”

Legend:
Assay in all cases: DAPPL (digital affinity profiling via proximity ligation, sequencing); 10 mM Tris-HCl pH 7.5, 50 mM NaCl, 1 mM DTT, 4% glycerol, room temperature, 30 min; GST-TFs on glutathione beads, 16-mer random dsDNA library, 0.1% formaldehyde crosslink after washing; high values mean tight binding
FEV = target: T1, FEV (Homo sapiens, UniProt Q99581 1-238); details: protein: recombinant; tags: N-terminal GST; dsDNA, one strand shown
T1 sequence: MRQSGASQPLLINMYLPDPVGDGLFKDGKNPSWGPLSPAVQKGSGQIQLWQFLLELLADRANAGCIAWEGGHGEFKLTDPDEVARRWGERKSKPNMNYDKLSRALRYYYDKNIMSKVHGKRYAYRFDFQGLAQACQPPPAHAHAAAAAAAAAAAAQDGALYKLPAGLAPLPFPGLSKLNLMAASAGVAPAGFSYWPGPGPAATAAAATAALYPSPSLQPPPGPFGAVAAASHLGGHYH
Method in brief: (§1)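 Binding signal is each hexamer's read frequency for a factor divided by its frequency in the tag-only sample. The factors were GST-fused human transcription factors from yeast, captured on glutathione beads, DNA-barcoded and pooled with that sample. Pools were incubated with 200 nmole of a random double-stranded 16-mer DNA library in Tris/NaCl/DTT/glycerol buffer at room temperature for 30 min, then washed, crosslinked with 0.1% formaldehyde, proximity-ligated with BsaI/T4 ligase (1 h, 37 °C), PCR-amplified and sequenced on an Illumina NextSeq500.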

ETV5 = ETV5 (Homo sapiens, UniProt P41161 1-510); details: protein: recombinant; tags: N-terminal GST; dsDNA, one strand shown
Method in brief: as §1

HSF1 = HSF1 (Homo sapiens, UniProt Q00613 1-529); details: protein: recombinant; tags: N-terminal GST; chain copies: 3; dsDNA, one strand shown
Method in brief: as §1

ELF4 = ELF4 (Homo sapiens, UniProt Q99607 1-663); details: protein: recombinant; tags: N-terminal GST; dsDNA, one strand shown
Method in brief: as §1

ELK4 = target: T2, ELK4 (Homo sapiens, UniProt P28324-2 1-405); details: protein: recombinant; tags: N-terminal GST; dsDNA, one strand shown
T2 sequence: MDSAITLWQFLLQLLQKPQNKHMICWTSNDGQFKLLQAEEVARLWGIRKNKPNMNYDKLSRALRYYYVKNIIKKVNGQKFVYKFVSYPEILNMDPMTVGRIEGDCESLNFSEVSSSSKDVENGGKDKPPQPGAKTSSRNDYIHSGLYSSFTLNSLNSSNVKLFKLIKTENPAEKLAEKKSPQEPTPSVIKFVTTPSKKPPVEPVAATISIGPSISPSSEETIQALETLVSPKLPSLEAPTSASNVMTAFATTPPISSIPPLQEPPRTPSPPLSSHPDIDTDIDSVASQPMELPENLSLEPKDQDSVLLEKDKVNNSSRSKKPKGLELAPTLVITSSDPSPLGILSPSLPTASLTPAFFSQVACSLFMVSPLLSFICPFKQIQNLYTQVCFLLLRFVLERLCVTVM
Method in brief: as §1

ETV2 = target: T3, ETV2 (Homo sapiens, UniProt O00321 1-342); details: protein: recombinant; tags: N-terminal GST; dsDNA, one strand shown
T3 sequence: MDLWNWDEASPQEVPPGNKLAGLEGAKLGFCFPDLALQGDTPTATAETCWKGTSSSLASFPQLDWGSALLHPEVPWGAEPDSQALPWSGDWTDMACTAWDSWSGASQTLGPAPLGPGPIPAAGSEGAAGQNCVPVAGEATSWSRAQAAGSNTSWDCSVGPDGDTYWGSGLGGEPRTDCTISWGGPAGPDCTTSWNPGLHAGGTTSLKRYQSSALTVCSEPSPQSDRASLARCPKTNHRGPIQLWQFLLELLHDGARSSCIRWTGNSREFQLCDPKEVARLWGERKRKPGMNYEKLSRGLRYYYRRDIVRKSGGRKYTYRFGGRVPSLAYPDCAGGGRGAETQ
Method in brief: as §1

ELF3 = target: T4, ELF3 (Homo sapiens, UniProt P78545 1-371); details: protein: recombinant; tags: N-terminal GST; dsDNA, one strand shown
T4 sequence: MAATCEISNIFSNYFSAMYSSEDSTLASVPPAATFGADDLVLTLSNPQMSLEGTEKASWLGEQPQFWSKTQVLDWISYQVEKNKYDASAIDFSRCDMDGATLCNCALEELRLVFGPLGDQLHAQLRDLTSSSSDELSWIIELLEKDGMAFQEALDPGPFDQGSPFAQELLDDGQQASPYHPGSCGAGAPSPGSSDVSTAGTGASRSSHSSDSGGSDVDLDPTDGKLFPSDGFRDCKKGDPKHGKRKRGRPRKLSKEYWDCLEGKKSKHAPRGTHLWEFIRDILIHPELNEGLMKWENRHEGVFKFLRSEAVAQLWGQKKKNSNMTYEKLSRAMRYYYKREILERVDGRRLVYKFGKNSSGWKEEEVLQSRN
Method in brief: as §1

CRX = CRX (Homo sapiens, UniProt O43186 1-299); details: protein: recombinant; tags: N-terminal GST; dsDNA, one strand shown
Method in brief: as §1

ETV1 = ETV1 (Homo sapiens, UniProt P50549 1-477); details: protein: recombinant; tags: N-terminal GST; dsDNA, one strand shown
Method in brief: as §1

ERF = target: T5, ERF (Homo sapiens, UniProt P50548 1-548); details: protein: recombinant; tags: N-terminal GST; dsDNA, one strand shown
T5 sequence: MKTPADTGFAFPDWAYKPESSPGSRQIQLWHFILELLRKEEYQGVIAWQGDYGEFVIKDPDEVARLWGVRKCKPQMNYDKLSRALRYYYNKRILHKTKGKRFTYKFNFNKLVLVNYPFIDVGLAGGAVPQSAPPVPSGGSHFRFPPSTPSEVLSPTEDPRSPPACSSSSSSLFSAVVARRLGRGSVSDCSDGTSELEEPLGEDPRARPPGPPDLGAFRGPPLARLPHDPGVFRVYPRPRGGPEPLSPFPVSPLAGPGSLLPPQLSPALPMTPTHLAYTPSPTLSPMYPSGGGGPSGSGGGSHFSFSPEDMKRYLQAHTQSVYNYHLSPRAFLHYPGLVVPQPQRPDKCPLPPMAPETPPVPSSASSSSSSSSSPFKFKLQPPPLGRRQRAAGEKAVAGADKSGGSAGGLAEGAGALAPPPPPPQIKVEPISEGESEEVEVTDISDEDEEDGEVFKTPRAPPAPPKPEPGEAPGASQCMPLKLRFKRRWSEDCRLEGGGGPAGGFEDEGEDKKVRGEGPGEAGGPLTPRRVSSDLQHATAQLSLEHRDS
Method in brief: as §1

ETV3L = target: T6, ETV3L (Homo sapiens, UniProt Q6ZN32 1-361); details: protein: recombinant; tags: N-terminal GST; dsDNA, one strand shown
T6 sequence: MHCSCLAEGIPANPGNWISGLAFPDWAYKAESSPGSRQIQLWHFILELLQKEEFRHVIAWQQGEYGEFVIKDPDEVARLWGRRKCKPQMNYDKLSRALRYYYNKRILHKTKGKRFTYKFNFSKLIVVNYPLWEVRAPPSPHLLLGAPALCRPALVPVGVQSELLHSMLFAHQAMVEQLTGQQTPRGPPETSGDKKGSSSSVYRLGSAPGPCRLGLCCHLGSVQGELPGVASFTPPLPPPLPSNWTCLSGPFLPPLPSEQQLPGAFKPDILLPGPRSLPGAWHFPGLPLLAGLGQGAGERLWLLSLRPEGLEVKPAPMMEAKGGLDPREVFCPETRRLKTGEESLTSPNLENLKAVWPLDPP
Method in brief: as §1

ETS2 = target: T7, ETS2 (Homo sapiens, UniProt P15036 1-469); details: protein: recombinant; tags: N-terminal GST; dsDNA, one strand shown
T7 sequence: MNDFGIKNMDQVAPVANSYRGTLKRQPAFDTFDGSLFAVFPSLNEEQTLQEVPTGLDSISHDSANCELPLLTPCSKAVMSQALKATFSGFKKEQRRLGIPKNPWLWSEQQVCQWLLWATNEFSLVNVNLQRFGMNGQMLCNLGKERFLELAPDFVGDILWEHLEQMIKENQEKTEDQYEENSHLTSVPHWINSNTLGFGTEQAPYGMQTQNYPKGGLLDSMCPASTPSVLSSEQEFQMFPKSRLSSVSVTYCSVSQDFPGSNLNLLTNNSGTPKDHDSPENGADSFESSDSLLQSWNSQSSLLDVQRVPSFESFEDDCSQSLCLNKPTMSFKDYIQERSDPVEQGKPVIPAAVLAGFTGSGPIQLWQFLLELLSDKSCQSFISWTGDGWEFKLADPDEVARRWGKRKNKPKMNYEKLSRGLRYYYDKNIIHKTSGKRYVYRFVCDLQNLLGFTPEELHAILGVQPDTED
Method in brief: as §1

ETV7 = target: T8, ETV7 (Homo sapiens, UniProt Q9Y603 1-341); details: protein: recombinant; tags: N-terminal GST; dsDNA, one strand shown
T8 sequence: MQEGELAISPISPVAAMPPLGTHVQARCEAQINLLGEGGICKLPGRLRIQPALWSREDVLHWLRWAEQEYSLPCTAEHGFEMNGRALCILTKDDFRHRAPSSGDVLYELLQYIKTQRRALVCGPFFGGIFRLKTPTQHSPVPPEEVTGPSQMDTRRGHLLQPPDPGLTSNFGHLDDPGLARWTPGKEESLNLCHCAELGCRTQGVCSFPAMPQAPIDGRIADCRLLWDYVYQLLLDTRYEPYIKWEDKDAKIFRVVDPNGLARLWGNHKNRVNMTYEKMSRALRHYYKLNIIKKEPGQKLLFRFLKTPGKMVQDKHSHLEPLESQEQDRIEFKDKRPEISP
Method in brief: as §1

ELF5 = target: T9, ELF5 (Homo sapiens, UniProt Q9UKW6-2 1-255); details: protein: recombinant; tags: N-terminal GST; dsDNA, one strand shown
T9 sequence: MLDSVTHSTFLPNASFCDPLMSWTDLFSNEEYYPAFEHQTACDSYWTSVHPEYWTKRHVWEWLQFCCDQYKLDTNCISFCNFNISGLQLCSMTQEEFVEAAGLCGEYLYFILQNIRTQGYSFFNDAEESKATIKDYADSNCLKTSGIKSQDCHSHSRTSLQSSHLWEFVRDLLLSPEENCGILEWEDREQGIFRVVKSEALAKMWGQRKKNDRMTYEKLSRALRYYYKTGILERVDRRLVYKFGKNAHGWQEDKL
Method in brief: as §1

ETV3 = target: T10, ETV3 (Homo sapiens, UniProt P41162-2 1-143); details: protein: recombinant; tags: N-terminal GST; dsDNA, one strand shown
T10 sequence: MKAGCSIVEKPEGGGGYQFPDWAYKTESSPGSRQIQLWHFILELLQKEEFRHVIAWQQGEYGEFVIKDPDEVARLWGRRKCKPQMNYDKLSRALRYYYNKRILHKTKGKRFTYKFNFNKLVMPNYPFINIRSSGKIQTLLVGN
Method in brief: as §1

ETV6 = ETV6 (Homo sapiens, UniProt P41212 1-452); details: protein: recombinant; tags: N-terminal GST; dsDNA, one strand shown
Method in brief: as §1

SPDEF = target: T11, SPDEF (Homo sapiens, UniProt O95238 1-335); details: protein: recombinant; tags: N-terminal GST; dsDNA, one strand shown
T11 sequence: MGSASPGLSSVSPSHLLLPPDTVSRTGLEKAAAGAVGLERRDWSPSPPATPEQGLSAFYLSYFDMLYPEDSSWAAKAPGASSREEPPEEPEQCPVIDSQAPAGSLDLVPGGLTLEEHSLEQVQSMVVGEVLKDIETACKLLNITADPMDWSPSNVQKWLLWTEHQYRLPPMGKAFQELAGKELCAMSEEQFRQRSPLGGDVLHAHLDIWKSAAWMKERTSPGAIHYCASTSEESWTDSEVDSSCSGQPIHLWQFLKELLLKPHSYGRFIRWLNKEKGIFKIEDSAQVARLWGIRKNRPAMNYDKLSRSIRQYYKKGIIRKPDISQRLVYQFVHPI
Method in brief: as §1

Sequence of ETV1 (P50549 whole entry): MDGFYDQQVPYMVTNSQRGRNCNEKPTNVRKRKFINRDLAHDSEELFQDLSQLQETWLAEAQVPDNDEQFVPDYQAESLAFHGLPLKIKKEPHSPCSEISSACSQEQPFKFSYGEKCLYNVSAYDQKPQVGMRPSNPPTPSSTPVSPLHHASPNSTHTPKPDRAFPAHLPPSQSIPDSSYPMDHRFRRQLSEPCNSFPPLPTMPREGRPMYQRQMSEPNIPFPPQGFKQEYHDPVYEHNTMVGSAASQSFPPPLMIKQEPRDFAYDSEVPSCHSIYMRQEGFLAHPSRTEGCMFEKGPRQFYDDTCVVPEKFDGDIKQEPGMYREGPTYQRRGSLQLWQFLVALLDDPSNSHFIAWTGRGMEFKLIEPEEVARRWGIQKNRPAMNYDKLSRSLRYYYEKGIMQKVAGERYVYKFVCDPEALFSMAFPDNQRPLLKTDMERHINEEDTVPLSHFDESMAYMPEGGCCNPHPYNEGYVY
Sequence of CRX (O43186 whole entry): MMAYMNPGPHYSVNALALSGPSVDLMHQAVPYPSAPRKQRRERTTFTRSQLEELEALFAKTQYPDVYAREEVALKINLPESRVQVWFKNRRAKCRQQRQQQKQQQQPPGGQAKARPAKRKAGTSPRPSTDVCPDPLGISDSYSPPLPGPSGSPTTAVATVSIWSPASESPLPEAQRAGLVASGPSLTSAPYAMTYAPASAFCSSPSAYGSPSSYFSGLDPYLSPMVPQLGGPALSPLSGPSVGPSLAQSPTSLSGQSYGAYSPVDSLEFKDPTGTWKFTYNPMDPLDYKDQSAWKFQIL
Sequence of HSF1 (Q00613 whole entry): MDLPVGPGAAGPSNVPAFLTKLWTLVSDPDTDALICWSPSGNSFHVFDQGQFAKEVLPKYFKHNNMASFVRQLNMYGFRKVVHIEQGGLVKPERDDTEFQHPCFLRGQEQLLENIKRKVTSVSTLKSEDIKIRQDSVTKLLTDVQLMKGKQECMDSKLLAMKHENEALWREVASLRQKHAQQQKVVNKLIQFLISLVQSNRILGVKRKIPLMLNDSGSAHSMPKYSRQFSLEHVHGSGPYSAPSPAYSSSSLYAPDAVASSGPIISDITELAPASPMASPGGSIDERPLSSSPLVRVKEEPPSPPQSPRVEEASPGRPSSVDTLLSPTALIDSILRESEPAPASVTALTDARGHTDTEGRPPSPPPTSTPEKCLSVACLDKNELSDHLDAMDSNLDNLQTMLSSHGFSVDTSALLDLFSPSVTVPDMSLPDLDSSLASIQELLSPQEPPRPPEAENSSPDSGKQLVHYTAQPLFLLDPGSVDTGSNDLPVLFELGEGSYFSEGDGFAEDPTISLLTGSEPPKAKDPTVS
Sequence of ETV5 (P41161 whole entry): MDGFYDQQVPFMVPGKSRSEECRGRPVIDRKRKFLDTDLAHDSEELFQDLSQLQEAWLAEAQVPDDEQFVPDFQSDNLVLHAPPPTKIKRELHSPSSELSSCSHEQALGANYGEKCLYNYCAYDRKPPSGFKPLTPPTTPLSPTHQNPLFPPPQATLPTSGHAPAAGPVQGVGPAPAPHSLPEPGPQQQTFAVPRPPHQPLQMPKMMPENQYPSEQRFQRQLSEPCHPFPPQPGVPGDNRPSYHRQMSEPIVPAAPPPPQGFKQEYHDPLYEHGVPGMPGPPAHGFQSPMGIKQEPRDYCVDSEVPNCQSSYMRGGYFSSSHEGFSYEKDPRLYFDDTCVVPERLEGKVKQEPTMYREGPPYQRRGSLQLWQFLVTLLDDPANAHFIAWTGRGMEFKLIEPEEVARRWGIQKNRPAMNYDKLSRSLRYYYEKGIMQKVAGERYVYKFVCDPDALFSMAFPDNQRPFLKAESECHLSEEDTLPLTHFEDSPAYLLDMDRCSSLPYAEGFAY
Sequence of ELF4 (Q99607 whole entry): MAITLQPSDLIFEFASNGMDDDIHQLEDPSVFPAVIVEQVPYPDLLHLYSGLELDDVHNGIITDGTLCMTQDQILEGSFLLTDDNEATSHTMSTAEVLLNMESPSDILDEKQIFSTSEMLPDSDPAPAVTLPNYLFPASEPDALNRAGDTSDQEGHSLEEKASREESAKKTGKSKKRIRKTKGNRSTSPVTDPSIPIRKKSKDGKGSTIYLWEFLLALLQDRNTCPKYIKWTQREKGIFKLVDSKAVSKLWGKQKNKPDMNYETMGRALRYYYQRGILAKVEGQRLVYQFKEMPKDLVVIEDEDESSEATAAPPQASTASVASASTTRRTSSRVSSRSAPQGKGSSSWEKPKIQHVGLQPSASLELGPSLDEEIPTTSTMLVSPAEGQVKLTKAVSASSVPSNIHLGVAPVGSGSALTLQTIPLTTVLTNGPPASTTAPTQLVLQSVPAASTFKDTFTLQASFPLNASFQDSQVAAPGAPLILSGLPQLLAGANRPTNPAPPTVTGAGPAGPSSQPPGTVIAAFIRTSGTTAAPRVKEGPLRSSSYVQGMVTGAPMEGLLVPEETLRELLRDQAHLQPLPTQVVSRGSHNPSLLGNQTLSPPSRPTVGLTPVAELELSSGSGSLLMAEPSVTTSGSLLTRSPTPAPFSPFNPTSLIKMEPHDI
Sequence of ETV6 (P41212 whole entry): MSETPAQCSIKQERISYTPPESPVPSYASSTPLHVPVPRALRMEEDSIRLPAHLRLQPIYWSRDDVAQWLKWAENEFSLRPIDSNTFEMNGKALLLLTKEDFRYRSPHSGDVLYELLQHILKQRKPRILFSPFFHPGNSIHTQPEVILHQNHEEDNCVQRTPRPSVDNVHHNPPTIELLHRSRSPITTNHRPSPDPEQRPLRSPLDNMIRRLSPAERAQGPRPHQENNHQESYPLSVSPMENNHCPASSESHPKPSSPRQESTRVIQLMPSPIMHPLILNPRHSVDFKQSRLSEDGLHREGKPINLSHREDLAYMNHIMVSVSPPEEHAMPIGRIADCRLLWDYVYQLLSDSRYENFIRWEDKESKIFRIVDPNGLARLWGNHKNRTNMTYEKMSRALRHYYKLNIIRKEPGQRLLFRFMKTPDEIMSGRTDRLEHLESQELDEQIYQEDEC

AAGACT
binding signal (FEV): 1.08 fold enrichment (6-mer frequency, TF over GST control)
binding signal (ETV5): 1.09 fold enrichment (6-mer frequency, TF over GST control)
binding signal (HSF1): 1.23 fold enrichment (6-mer frequency, TF over GST control)
binding signal (ELF4): 1.14 fold enrichment (6-mer frequency, TF over GST control)
binding signal (ELK4): 1.06 fold enrichment (6-mer frequency, TF over GST control)
binding signal (ETV2): 1.07 fold enrichment (6-mer frequency, TF over GST control)
binding signal (ELF3): 1.1 fold enrichment (6-mer frequency, TF over GST control)
binding signal (CRX): 1.36 fold enrichment (6-mer frequency, TF over GST control)
binding signal (ETV1): 1.02 fold enrichment (6-mer frequency, TF over GST control)
binding signal (ERF): 1.16 fold enrichment (6-mer frequency, TF over GST control)
binding signal (ETV3L): 1.04 fold enrichment (6-mer frequency, TF over GST control)
binding signal (ETS2): 1.07 fold enrichment (6-mer frequency, TF over GST control)
binding signal (ETV7): 1.08 fold enrichment (6-mer frequency, TF over GST control)
binding signal (ELF5): 1.15 fold enrichment (6-mer frequency, TF over GST control)
binding signal (ETV3): 1.12 fold enrichment (6-mer frequency, TF over GST control)
binding signal (ETV6): 1.13 fold enrichment (6-mer frequency, TF over GST control)

CCATTG
binding signal (FEV): 1.15 fold enrichment (6-mer frequency, TF over GST control)
binding signal (ETV5): 1.16 fold enrichment (6-mer frequency, TF over GST control)
binding signal (HSF1): 1.07 fold enrichment (6-mer frequency, TF over GST control)
binding signal (ELF4): 1.17 fold enrichment (6-mer frequency, TF over GST control)
binding signal (ELK4): 1.11 fold enrichment (6-mer frequency, TF over GST control)
binding signal (ETV2): 1.26 fold enrichment (6-mer frequency, TF over GST control)
binding signal (ELF3): 1.07 fold enrichment (6-mer frequency, TF over GST control)
binding signal (CRX): 1.02 fold enrichment (6-mer frequency, TF over GST control)
binding signal (ETV1): 1.05 fold enrichment (6-mer frequency, TF over GST control)
binding signal (ERF): 1.07 fold enrichment (6-mer frequency, TF over GST control)
binding signal (ETV3L): 1.22 fold enrichment (6-mer frequency, TF over GST control)
binding signal (ETS2): 1.14 fold enrichment (6-mer frequency, TF over GST control)
binding signal (SPDEF): 1.02 fold enrichment (6-mer frequency, TF over GST control)
binding signal (ETV7): 1.24 fold enrichment (6-mer frequency, TF over GST control)
binding signal (ELF5): 1.19 fold enrichment (6-mer frequency, TF over GST control)
binding signal (ETV3): 1.19 fold enrichment (6-mer frequency, TF over GST control)
binding signal (ETV6): 1.12 fold enrichment (6-mer frequency, TF over GST control)
